Methyltransferases: Primary Screen for Target Class Profiling of Small Molecule Inhibitors of Methyltransferases; purified enzyme, MTase-Glo SAH luminescence; active compounds read low; calls only at 40 µM; 25,000 compounds, 3.9% hits; AID 1745853, 2022; call rule not given here
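Each enzyme was reacted with SAM and its substrate, with compounds tested once at 40 uM; SAH formed was read by MTase-Glo luminescence.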
An asterisk follows results filed as active; i = inactive; + = active, no number; ! = repeats disagree. Only a selection was taken, and hits are over-represented in it overall. % is set by controls: 0 for no effect and ±100 for the full control effect.

SMILES | Methyltransferases
COc1cccc(C(=O)Cn2nc3n(Cc4ccccc4)c(=O)c4ccccc4n3c2=O)c1 | i
CCc1cc2c(cc3n2CC(C)(C(=O)NC2CCCCC2)N(Cc2ccccc2C)C3=O)s1 (stereo unspecified) | i
CS(=O)(=O)Nc1ccc2oc3c(OC(F)F)ccc(C(=O)Nc4c(Cl)cncc4Cl)c3c2c1 | +
CCc1cc2c(cc3n2CC(C(=O)NC2CCCCC2)(c2ccccc2)N(Cc2ccccc2Cl)C3=O)s1 (stereo unspecified) | i
C=C[C@](C)(CC/C=C(\C)C(=O)O)O[C@@H]1OC[C@H](O)[C@H](O)[C@H]1O | +
CCCC1(CCC)CCC2(CCN(CCCN(CC)CC)C2)CC1 | +
CC1(C(=O)NC2CCCCC2)Cn2c(nc3ccccc32)C(=O)N1Cc1cccc(Br)c1 (stereo unspecified) | i
CCOC(=O)c1cc2n(n1)CC(C)(C(=O)NC1CCCCC1)N(c1ccc(C)cc1C)C2=O (stereo unspecified) | i
CCC(C)NC(=O)Cn1ccc2cc(S(=O)(=O)N3CCCC3)ccc21 (stereo unspecified) | i
CCCCNc1ncc2c(-c3ccc(CN4CCN(C)CC4)cc3)cn(C3CCC(O)CC3)c2n1 (stereo unspecified) | i
Cc1ccc(CNC(=O)c2cc3n(n2)CC(C)(C(=O)NCCC(C)C)N(C)C3=O)cc1 (stereo unspecified) | i
O=C1CN(Cc2ccccc2F)S(=O)(=O)c2ccccc2N1Cc1cccc(F)c1 | i
C=CCOc1c(OC)ccc2c1CN(Cc1ccco1)C(=O)CCN2CC(O)COCc1ccco1 (stereo unspecified) | i
C/C=C(/C)C(=O)O[C@H]1C=C(CO)C(=O)[C@H](OC(=O)/C(C)=C/CO)[C@H]1C(C)C | +
CC(C)c1cccc2c(-c3ccccc3)cc(-c3ccc(-c4ccc(C(=O)O)cc4)[nH]3)nc12 | +
Cc1c(Cl)cccc1N1C(=O)c2cc3ccccc3n2CC1(C)C(=O)NC1CCCC1 (stereo unspecified) | i
O=S(=O)(c1ccccc1)c1nnn2c1nc(N1CCCCC1)c1ccccc12 | i
CCOCCCNC(=O)C1c2c(n(C)c3ccccc23)SCC(=O)N1c1ccc(CC)cc1 (stereo unspecified) | i
CCOC(=O)c1cc2n(n1)CC(C)(C(=O)NCc1ccccc1OC)N(c1ccc(C)c(C)c1)C2=O (stereo unspecified) | i
Cc1cccc(CNC(=O)c2cc3n(n2)CC(C)(C(=O)NCCC(C)C)N(C)C3=O)c1 (stereo unspecified) | i
O=C(Nc1ccc(F)c(Cl)c1)c1cnc(-c2ccccc2)nc1-c1ccncc1 | i
CCc1ccc(C(=O)NC(Cc2c[nH]c3ccccc23)C(=O)OCC(=O)c2ccc(C)cc2)cc1 (stereo unspecified) | i
O=C(c1cc(O)c(O)c([N+](=O)[O-])c1)c1ccccc1F | +
COc1ccc(-c2cc3n(n2)CC(C)(C(=O)NCc2ccccc2OC)N(Cc2ccccc2Cl)C3=O)cc1 (stereo unspecified) | i
C[C@]12CC[C@@H]3c4ccc(OC(=O)c5ccccc5)cc4CC[C@H]3[C@@H]1CC[C@@H]2O | i
SMILES | Methyltransferases
O=C(Cn1nc2nc(Nc3ccc(F)cc3)ccn2c1=O)NCc1ccc2c(c1)OCO2 | i
c1cc2c(cc1OC1CCCCC1)c1c3n2CCNC3CCC1 (stereo unspecified) | i
COc1ccc(C2(O)CCC(N3CC[C@@H](NC(=O)CNC(=O)c4cccc(C(F)(F)F)c4)C3)CC2)cn1 (stereo partly specified) | +
CC(CNc1nc2c(S(=O)(=O)c3ccccc3)nnn2c2ccccc12)c1ccccc1 (stereo unspecified) | i
C=C1C(=O)OC2/C=C(/C)C3=CC(=O)C(C)(CC(OC(=O)/C(C)=C/COC(C)=O)C12)O3 (stereo unspecified) | +
COc1cccc(NC(=O)Cn2c(=O)oc3cc(S(=O)(=O)N4CCC(C)CC4)ccc32)c1 | i
O=C(CCc1nnc2n(Cc3ccccc3Cl)c(=O)c3ccccc3n12)NCc1ccc2c(c1)OCO2 | i
COc1ccc(CNC(=O)CCc2nnc3n(Cc4ccc(Cl)cc4)c(=O)c4ccccc4n23)cc1 | i
CCOC(=O)c1cc2n(n1)CC(C)(C(=O)NC1CCCCC1)N(c1ccc(C)c(F)c1)C2=O (stereo unspecified) | i
Cc1nn(C)cc1CN1CCC(O)(c2ccccc2)[C@H](N2CCCC2)C1 (stereo partly specified) | i
CCCC1c2cccn2CCN1C(=O)Nc1cccc(OC)c1 (stereo unspecified) | i
O=Nc1ccc2oc(=O)ccc2c1 | +
N#Cc1c(C2CCNCC2)cc(-c2c(O)cccc2OCC2CC2)nc1N | +
c1ccc2c(Nc3nnc(-c4ccncc4)s3)cccc2c1 | i
CN1C(=O)c2cc(C(=O)NCc3cccs3)nn2CC1(C)C(=O)NC1CCCC1 (stereo unspecified) | i
CCOC(=O)c1cc2n(n1)CC(C)(C(=O)NCc1ccc(F)cc1)N(Cc1ccc(F)cc1)C2=O (stereo unspecified) | i
CC(=O)OC/C(=C/C(=O)O)CC[C@@H]1C(CO)=CC[C@@H]2C(C)(C)CCC[C@@]12C | +
CN(Cc1ccccc1)C(=O)c1ncn2c1C(=O)N(C1CC1)C(C)(C(=O)NCc1ccccc1Cl)C2 (stereo unspecified) | i
O=C(NCc1ccc(F)cc1)c1ccc2c(=O)nc3c(-c4ccc(F)cc4)n[nH]n3c2c1 | i
O=S(=O)(c1cccc(-c2nc(-c3ccccc3)no2)c1)N1CCc2ccccc21 | i
C=CC(C)(CC/C=C(\C)CC/C=C(\C)CC(O)/C=C(\C)C(=O)O)O[C@@H]1O[C@H](CO)[C@@H](O)[C@H](O)[C@H]1O[C@@H]1O[C@H](CO)[C@@H](O)[C@H](O)[C@H]1O (stereo partly specified) | i
O=C(CC1CCOCC1)N1CCN(c2ncccn2)CC1 | i
CC(=O)Nc1c2n(c3ccc(F)cc13)CC(C)(C(=O)NC1CCCC1)N(CCc1ccccc1)C2=O (stereo unspecified) | i
CCCN1C(=O)c2c(C(=O)NCCc3ccc(C)cc3)ncn2CC1(C)C(=O)NCCC(C)C (stereo unspecified) | i
Cc1ccc(-c2n[nH]n3c2nc(=O)c2ccc(C(=O)NCCC(C)C)cc23)cc1 | i
SMILES | Methyltransferases
CCc1cc2c(cc3n2CC(C)(C(=O)NC2CCCCC2)N(c2ccc(Cl)cc2)C3=O)s1 (stereo unspecified) | i
O=C(O)CNC(=O)C(CS)Cc1ccccc1 (stereo unspecified) | +
CC1CCN(S(=O)(=O)c2cccc3c2C(=O)c2ccccc2C3=O)CC1 | i
O=S(=O)(NCCn1c(-c2ccc(F)cc2)nc2ccccc21)c1ccc(Br)cc1 | i
O=c1c2ccccc2n2c(=O)n(Cc3ccccc3F)nc2n1CCc1ccccc1 | i
CC(C)NC(=O)CSc1nnc2n(C)c(=O)c3ccc(C(=O)NC4CCCCC4)cc3n12 | i
COc1ccc(CNC(=O)C2(C)Cn3cnc(C(=O)Nc4ccc(C)cc4)c3C(=O)N2C2CC2)cc1 (stereo unspecified) | i
C[C@@H]1CN(c2ccc(C(=O)N3CCC(N4CCOCC4)CC3)cn2)C[C@H](C)O1 | i

Screens deposited in PubChem BioAssay by National Center for Advancing Translational Sciences (NCATS).
